Assay outcomes: PubChem, National Center for Advancing Translational Sciences (NCATS)
This is a sample that favours compounds with a hit; in the whole collection about 1.3% have one here.
GALK inh – qHTS Assay for Inhibitors of Human Galactokinase (GALK); P51570; Potency, µM (titrated, usually from 57.5 µM), usual class: inhibitors; Purified GALK, Kinase-Glo residual ATP luminescence; AID 1868, 2009; 270,000 compounds, 0.007% hits
Target sequence (P51570 whole entry, looked up): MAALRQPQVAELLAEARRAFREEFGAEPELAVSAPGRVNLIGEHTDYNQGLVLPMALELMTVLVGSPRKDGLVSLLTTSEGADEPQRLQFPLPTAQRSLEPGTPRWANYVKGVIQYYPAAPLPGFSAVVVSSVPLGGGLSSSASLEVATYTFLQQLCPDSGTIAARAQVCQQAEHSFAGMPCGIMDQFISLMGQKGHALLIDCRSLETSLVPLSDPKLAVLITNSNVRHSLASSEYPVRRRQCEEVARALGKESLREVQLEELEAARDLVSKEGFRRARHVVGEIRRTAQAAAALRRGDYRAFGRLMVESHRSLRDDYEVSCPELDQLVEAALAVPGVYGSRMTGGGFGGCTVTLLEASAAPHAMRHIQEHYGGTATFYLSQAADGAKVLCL
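ATP-depletion format; final 35 uM ATP, 100 uM D-galactose, 5 nM enzyme; pH 8.0 HEPES/Mg2+ buffer; 60 min RT; luminescence read 10 min after detection reagent.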
PKM2 activator – qHTS Assay for Activators of Human Muscle isoform 2 Pyruvate Kinase; Potency, µM (series often up to 57.5 µM), usual class: activators; 260,000 compounds, 0.34% hits; Pyruvate kinase PKM (Homo sapiens), P14618; purified PKM2, Kinase-Glo ATP luminescence, activation; response scale: 0% is enzyme alone, no compound; note: nearly all actives have a fitted effect of over 55% in size
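hPK-M2, >95% pure; 0.1 mM ADP / 0.5 mM PEP final; imidazole pH7.2 buffer w/ 7 mM MgCl2, 50 mM KCl; 1 h RT; Kinase-Glo lum. Intermediate enzyme activity for dual inhibitor/activator qHTS.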
Apoferritin bind – qHTS Assay for Identification of Novel General Anesthetics; Ferritin light chain (Equus caballus), P02791; Potency, µM (doses to about 77.5 µM), actives largely listed as inhibitors; apoferritin/1-aminoanthracene competitive binding, fluorescence; 350,000 compounds, 0.074% hits; note: nearly all actives have a fitted effect of over 20% in size
Target sequence (P02791 2-175 limits assumed): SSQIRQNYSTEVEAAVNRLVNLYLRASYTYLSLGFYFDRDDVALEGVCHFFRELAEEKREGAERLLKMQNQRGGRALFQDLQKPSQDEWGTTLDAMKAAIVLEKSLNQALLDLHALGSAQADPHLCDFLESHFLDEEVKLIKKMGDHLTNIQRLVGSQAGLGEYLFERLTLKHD
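Horse-spleen apoferritin (10 uM) in 50% saturated 1-aminoanthracene in PBS was incubated 10 min at room temperature with compound. Fluorescence (ex 380, em 535 nm) was normalized to free and bound 1-AMA, with concentration-response fitted by a four-parameter Hill equation.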
mIDH1 inhibitor – qHTS for Inhibitors of mutant isocitrate dehydrogenase 1 (IDH1): qHTS; Potency, µM (doses to about 76.6 µM), usual class: inhibitors; AID 602179, 2012; Isocitrate dehydrogenase [NADP] cytoplasmic (Homo sapiens), O75874; 390,000 compounds, 0.093% hits; IDH1-R132H enzyme, NADPH consumption, diaphorase/resazurin fluorescence; note: nearly all actives have a fitted effect of over 65% in size
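IDH1-R132H (0.5 ug/mL dispensed) in pH 7.5 Tris buffer was preincubated 30 min with compound, then given a substrate mix of 0.016 mM NADPH and 2 mM alpha-KG for 80 min at room temperature; remaining NADPH was read by diaphorase/resazurin fluorescence.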
TrxR1 substrate – qHTS Assay for Substrates of Mammalian Selenoprotein Thioredoxin Reductase 1 (TrxR1): qHTS; Potency, µM (titrated, usually from 114 µM); 390,000 compounds, 0.01% hits; purified TrxR1 substrate turnover, NADPH consumption readout; Thioredoxin reductase 1, cytoplasmic (Rattus norvegicus), O89049; note: nearly all actives have a fitted effect of over 50% in size
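Rat TrxR1, dispensed at 90 nM, was prereduced with 400 uM NADPH (final) for 5 min at ~22 deg C, then incubated with compound 15 min before 400 uM selenite. A first-read NADPH fluorescence drop versus no-compound background flagged substrates.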
TrxR1 inh-1 – qHTS Assay for Inhibitors of Mammalian Selenoprotein Thioredoxin Reductase 1 (TrxR1): qHTS; 390,000 compounds, 1% hits; Thioredoxin reductase 1, cytoplasmic (Rattus norvegicus), O89049; AID 588453, 2011; Potency, µM (top dose mostly 114 µM), most hits filed as inhibitors; recombinant rTrxR1, NADPH fluorescence consumption, selenite substrate; note: nearly all actives have a fitted effect of over 65% in size
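Rat TrxR1 (90 nM in the dispensed reagent) was pre-reduced with 400 uM NADPH for 5 min at room temperature, then incubated with compound for 15 min. After 400 uM selenite was added, NADPH fluorescence (Ex 340/Em 450 nm) was followed for 8 min.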
HepG2 tox – Cell Viability Secondary Assay for Inhibitors of the Interaction of Thyroid Hormone Receptor and Steroid Receptor Coregulator 2; shares compounds with TrxR1 inh-1; HepG2 viability, ATP luminescence (CellTiter-Glo), 72 h; Potency, µM; 40 compounds, 50% hits; calls by dose curve
GR inh – qHTS Assay for Inhibitors of Mammalian Selenoprotein Thioredoxin Reductase 1 (TrxR1): Counterassay in Glutathione Reductase (GR) | shares compounds with TrxR1 inh-1 | purified GR, DTNB reduction absorbance 405 nm kinetic | activity change, negative = inhibition, % at 57.1 µM | 55 tested, under 10 active
TrxR1 inh-2 – qHTS Assay for Inhibitors of Mammalian Selenoprotein Thioredoxin Reductase 1 (TrxR1): Hit Validation in Primary Screen. shares compounds with TrxR1 inh-1. recombinant TrxR1, NADPH fluorescence consumption, selenite substrate. Potency, µM, usual class: inhibitors. 55 compounds, 50% hits
TrxR1 insulin MOA – qHTS Assay for Inhibitors of Mammalian Selenoprotein Thioredoxin Reductase 1 (TrxR1): Insulin MOA Assay; shares compounds with TrxR1 inh-1; TrxR1 Trx-coupled insulin reduction, NADPH absorbance 340 nm; Potency, µM; 55 compounds, 20% hits; AID 652037, 2013;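 active = compounds with a measured potency under 100 micromolar; inconclusive = filed, but no rule given; inactive = potency at or above that, or unmeasurable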
TrxR1 inh-3 – qHTS Assay for Inhibitors of Mammalian Selenoprotein Thioredoxin Reductase 1 (TrxR1): DTNB Assay; shares compounds with TrxR1 inh-1; purified TrxR1, DTNB reduction, A412; Potency, µM; 55 compounds, 90% hits;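 active = a half-inhibiting concentration could be measured and was below 100 µM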
Of the large screens only hits and unclear results are named; the others gave an inactive call (follow-up assays come after a bar, where shown). Unless noted, calls come from the whole dose curve; as a rule, active = well fitted curve in the direction sought with a large enough effect; inconclusive = small, poorly fitted or top-dose-only effect, or another doubt; inactive = no such curve, though single readings can be large; an effect the other way counts as inactive or inconclusive.

Cc1ccc(C2C(C(=O)c3cc4ccccc4o3)=C(O)C(=O)N2CCN2CCOCC2)cc1 (configuration not stated)	TrxR1 inh-1 44.7µM (no result: PKM2 activator) | GR inh inconclusive | TrxR1 inh-2 inconclusive | TrxR1 insulin MOA inactive | TrxR1 inh-3 0.333µM
CC(C)C1Nc2ccc(S(N)(=O)=O)cc2C2C=CCC21 (configuration not stated)	TrxR1 inh-1 inconclusive
CC1CCN(C(=O)COC(=O)c2ccc(S(C)(=O)=O)c([N+](=O)[O-])c2)CC1	none (no result: GALK inh, PKM2 activator, Apoferritin bind, mIDH1 inhibitor, TrxR1 substrate, TrxR1 inh-1) | HepG2 tox 20µM
O=C(NC(=S)Nc1ccc(N2CCOCC2)cc1)c1cccc(Cl)c1	TrxR1 inh-1 10µM | GR inh inactive | TrxR1 inh-2 5.32 | TrxR1 insulin MOA inactive | TrxR1 inh-3 2.56µM
O=C(CSc1ccc(-c2ccccn2)nn1)Nc1ccc(F)cc1F	none
CCN(CC)c1ccc(/C=C2\C=Cc3ccccc32)cc1	none (no result: GALK inh, PKM2 activator, Apoferritin bind, mIDH1 inhibitor)
CCOC(=O)c1c(C)oc2nc(C)nc(NCCc3ccc(SC)cc3)c12	none (no result: GALK inh, PKM2 activator)
COC(=O)C1=C(C)N(CCc2c[nH]c3ccccc23)C(=O)/C1=C\N(C)C	TrxR1 inh-1 10µM | GR inh inactive | TrxR1 inh-2 9.47 | TrxR1 insulin MOA 36µM | TrxR1 inh-3 0.122µM
Cc1cc(S(=O)(=O)c2ccc([N+](=O)[O-])cn2)ccc1Br	TrxR1 inh-1 0.11µM (no result: GALK inh, PKM2 activator, Apoferritin bind) | GR inh inactive | TrxR1 inh-2 0.12 | TrxR1 insulin MOA 35µM | TrxR1 inh-3 0.011µM
C(=C\c1c[nH]c2ccccc12)/c1ccc2ccccc2n1	none (no result: GALK inh, PKM2 activator, Apoferritin bind, mIDH1 inhibitor)
Cc1ccc(CCNC(=O)c2sc3nc4n(c(=O)c3c2C)CCCC4)cc1	none (no result: GALK inh, PKM2 activator)
C[C@@H]1CC=C[C@H]2[C@H]1C(=O)N(Cc1ccccc1)[C@H]2c1ccc2ccccc2c1Br	TrxR1 inh-1 15.8µM | GR inh inactive | TrxR1 inh-2 5.32 | TrxR1 insulin MOA inactive | TrxR1 inh-3 0.95µM
COc1ccc(-c2nc3oc4cc(OC)ccc4c(=O)c3c(=O)n2Cc2ccco2)cc1	PKM2 activator inconclusive, TrxR1 inh-1 inconclusive
Nc1ccc(/C=C/c2cccc3cccnc23)cc1	none (no result: GALK inh, PKM2 activator, Apoferritin bind, mIDH1 inhibitor)
CCC(OC(=O)c1ccc(S(C)(=O)=O)c([N+](=O)[O-])c1)C(=O)NC1C2CC3CC(C2)CC1C3 (configuration not stated)	none (no result: GALK inh, PKM2 activator, Apoferritin bind, mIDH1 inhibitor, TrxR1 substrate, TrxR1 inh-1) | HepG2 tox 7.6µM
CS(=O)(=O)c1ccc(NC(=O)COc2ccccc2C(=O)Nc2ccccc2)cc1	none (no result: GALK inh, PKM2 activator, Apoferritin bind, mIDH1 inhibitor)
O=C(O)c1cccc(N2C(=O)c3ccc4c5c(ccc(c35)C2=O)C(=O)N(c2cccc(C(=O)O)c2)C4=O)c1	none
CC(OC(=O)c1ccc(S(C)(=O)=O)c([N+](=O)[O-])c1)C(=O)NC1C2CC3CC(C2)CC1C3 (configuration not stated)	none (no result: GALK inh, PKM2 activator, Apoferritin bind, mIDH1 inhibitor, TrxR1 substrate, TrxR1 inh-1) | HepG2 tox 8.2µM
COc1ccc(C(=O)N/N=C/c2c(C)[nH]c(=O)[nH]c2=O)cc1	none
CON(C)C(=O)CC1(CN(Cc2ccccc2)C(=O)OC(C)(C)C)CCCCC1	none (no result: GALK inh, PKM2 activator, Apoferritin bind)
COc1ccc(NC(=O)C2CCN(S(=O)(=O)c3ccc4c(c3)CCCC(=O)N4)CC2)cc1Cl	none (no result: GALK inh, PKM2 activator)
